Results as given in the supplement of paper PMC6555819.

Columns and labels:
Assay in all cases: PBM binding z-score (relative to random genomic background probes); higher = stronger binding; sequences stand for … in GC…GCGATTGACAGCGTAGAATGAAGG
[1] = test system: FXR:RXRa (NR concentration 270 nM, RXRa partner concentration 90 nM)
Summary of the method: (§1)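 Each nuclear receptor dimer, without ligand, was incubated for 1 h on custom Agilent 4×180K protein-binding microarrays. Binding was detected with antibodies against each partner (one per run), and scanned fluorescence was regression-normalized. The binding z-scores are referenced to random human genomic background probes.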

[2] = test system: LXRa:RXRa (NR concentration 270 nM, RXRa partner concentration 90 nM)
Summary of the method: as §1

[3] = test system: LXRa homodimer (NR concentration 270 nM)
Summary of the method: as §1

[4] = test system: LXRb:RXRa (NR concentration 270 nM, RXRa partner concentration 90 nM)
Summary of the method: as §1

[5] = test system: LXRb homodimer (NR concentration 270 nM)
Summary of the method: as §1

[6] = test system: PPARa:RXRa (NR concentration 270 nM, RXRa partner concentration 90 nM)
Summary of the method: as §1

[7] = test system: PPARg:RXRa (NR concentration 180 nM, RXRa partner concentration 90 nM)
Summary of the method: as §1

[8] = test system: PPARg:RXRa 270nM:90nM, anti-RXR (NR concentration 270 nM, RXRa partner concentration 90 nM)
Summary of the method: as §1

[9] = test system: PPARg:RXRa 30nM:10nM, anti-RXR (NR concentration 30 nM, RXRa partner concentration 10 nM)
Summary of the method: as §1

[10] = test system: PPARg:RXRa 90nM:30nM, anti-RXR (NR concentration 90 nM, RXRa partner concentration 30 nM)
Summary of the method: as §1

[11] = test system: PPARg:RXRa DBDmut IVT, anti-RXR (DBD mutation: RXRa K156A/R161A, NR concentration 270 nM, RXRa partner concentration 90 nM)
Summary of the method: as §1

[12] = test system: PPARg:RXRa IVT, anti-PPARg (NR concentration 270 nM, RXRa partner concentration 90 nM)
Summary of the method: as §1

[13] = test system: PPARg DBDmut:RXRa IVT, anti-PPARg (DBD mutation: PPARg1 K132A/R137A, NR concentration 270 nM, RXRa partner concentration 90 nM)
Summary of the method: as §1

[14] = test system: PPARg DBDmut IVT, anti-PPARg (DBD mutation: PPARg1 K132A/R137A, NR concentration 270 nM)
Summary of the method: as §1

[15] = test system: PPARg homodimer (NR concentration 180 nM)
Summary of the method: as §1

[16] = test system: PXR:RXRa (NR concentration 270 nM, RXRa partner concentration 90 nM)
Summary of the method: as §1

[17] = test system: PXR homodimer (NR concentration 270 nM)
Summary of the method: as §1

[18] = test system: RARa:RXR (NR concentration 270 nM, RXRa partner concentration 90 nM)
Summary of the method: as §1

[19] = test system: RARa homodimer (NR concentration 270 nM)
Summary of the method: as §1

[20] = test system: RARb:RXRa (NR concentration 270 nM, RXRa partner concentration 90 nM)
Summary of the method: as §1

Row | Sequence | PBM binding z-score [1] | PBM binding z-score [2] | PBM binding z-score [3] | PBM binding z-score [4] | PBM binding z-score [5] | PBM binding z-score [6] | PBM binding z-score [7] | PBM binding z-score [8] | PBM binding z-score [9] | PBM binding z-score [10] | PBM binding z-score [11] | PBM binding z-score [12] | PBM binding z-score [13] | PBM binding z-score [14] | PBM binding z-score [15] | PBM binding z-score [16] | PBM binding z-score [17] | PBM binding z-score [18] | PBM binding z-score [19] | PBM binding z-score [20]
1 | ACTAGCAGGCCAAGGGACACTCAAGATTAGTCCG | -0.455 | -0.514 | -0.423 | -0.897 | -0.655 | -0.248 | 1.88 | 1.99 | 0.906 | 1.86 | 0.487 | 0.462 | -1.43 | -0.851 | -0.118 | -0.905 | -0.667 | -0.78 | -0.11 | 1.05
2 | CGTAAAAGTTCAAGGTAACGTAACAGAAAGCAGC | 5.78 | 5.24 | 2.41 | 3.04 | 1.2 | 4.35 | 2.48 | 3.11 | 1.09 | 1.91 | 0.129 | 1.62 | 1.87 | 1.28 | 2.19 | 3.49 | 1.82 | 2.92 | 1.29 | 4.99
3 | TGAATGAGGTTATAAGATCAGGGTACGTTGCAAA | 1.46 | 1.39 | 0.0526 | 1.44 | 0.315 | 2.72 | 1.53 | 1.96 | 0.789 | 1.23 | 0.889 | 1.69 | 1.22 | 0.612 | 0.135 | 1.17 | 0.33 | 1.74 | 0.229 | 1.27
4 | TCGAGTAGGTTACCAATGGGGCATCCAGCTTTCT | -0.0343 | 1.12 | -0.623 | 0.546 | -1.16 | 1.27 | 0.366 | 1.12 | 1.25 | 1.19 | 3.43 | 2.56 | -0.589 | -0.544 | -0.353 | -0.193 | -0.691 | 0.352 | -1.07 | 1.03
5 | CTCGAAAGGTCGGTTGAGGTGAGTATCCGGATAA | 2.5 | 1.81 | -0.338 | 1.44 | 0.0486 | 2.71 | 0.0243 | 1.33 | -0.0688 | 0.975 | 0.135 | 0.893 | -0.0361 | -0.258 | 1.02 | 2.98 | -0.135 | 2.21 | -0.322 | 3.18
6 | CGAACTAGGTCAGAATAGGACAGTGAAGGATGAT | 1.39 | 0.992 | -0.0335 | 0.45 | -0.693 | 3.02 | 5.03 | 4.31 | 1.81 | 3.36 | 6.67 | 6.96 | 2.83 | 1.87 | 0.535 | 0.652 | 0.356 | 1.01 | 0.988 | 2.73
7 | CCTACTGGGCCATCAGGTCACTGATATCAACGTT | 1.21 | 0.856 | 0.277 | 1.45 | -0.523 | 2.54 | 3.22 | 3.98 | 1.37 | 3.37 | 4.97 | 5.45 | -0.0281 | -0.141 | 0.904 | 1.44 | 0.0492 | 1.94 | -0.142 | 2.33
8 | TCTTGTAGATCATGCAGGTTAAGAAAGCCTGAGT | 0.492 | 0.415 | -0.144 | 0.657 | -0.00581 | 1.14 | -0.222 | 1.51 | 2.51 | 2.08 | 1.44 | 0.879 | 0.847 | 1.07 | 0.117 | 0.641 | 0.527 | 0.812 | 0.221 | 0.285
9 | CATACAGGGTCAGCTAGGACAGAGTAGGGACGGC | 4.48 | 2.8 | -0.0468 | 2.29 | 0.178 | 4.13 | 3.16 | 2.87 | 0.481 | 1.76 | 1.2 | 2.23 | 0.778 | 0.0196 | 0.881 | 2.07 | 0.128 | 3 | 0.439 | 4.04
10 | TCGAGTAGGTTACCAATGCGGCATTCAGCTTTCT | 0.106 | 0.532 | -0.94 | 0.215 | -0.704 | 0.883 | 0.206 | 1.1 | 1.23 | 1.24 | 3.59 | 2.67 | -0.407 | -1.16 | -0.385 | -0.209 | -1.01 | -0.26 | -0.774 | 0.646
11 | CTAACAAGGTGAACAAGGTCGTTGATTACTATTC | 1.46 | 1.2 | 0.00841 | 1.71 | -0.084 | 2.7 | 1.75 | 1.73 | 0.38 | 1.18 | 4.02 | 3.71 | 0.498 | 0.744 | 0.877 | 2.67 | 1.4 | 2.21 | 0.514 | 2.27
12 | TCTTGTAGAACAACAGGAGGTTAAGAAAGATCGA | 0.0476 | 1.07 | -0.0587 | 0.901 | -0.216 | 1.28 | 0.33 | 1.56 | 2.79 | 2.15 | 2.21 | 0.963 | 0.603 | 0.55 | 0.00875 | 0.716 | 0.0491 | 0.961 | 0.174 | 0.469
13 | GATAGAGGGTCAAGGCCAGAGTACGCGTATTGAT | 5.49 | 3.11 | -0.2 | 2.76 | -0.344 | 4.99 | 4.72 | 4.24 | 1.61 | 4.04 | 2.88 | 3.71 | 0.404 | 0.208 | 1.98 | 2.84 | 0.414 | 3.34 | 0.0585 | 4.12
14 | CAAACTAGGTCAAGGTCAGAGTCGGTTTGTGCCA | 5.93 | 4.35 | 1.98 | 3.26 | 0.405 | 5.7 | 9.05 | 7.77 | 6.36 | 8.17 | 8.39 | 8.85 | 4.94 | 5.19 | 4.13 | 4.13 | 1.18 | 4.4 | 2.46 | 5.06
15 | AGAACGAGGGCACGCTGAGTTGATTGCAGAGTAG | 0.793 | 0.4 | -0.818 | -0.114 | -1.35 | 1.94 | 1.71 | 1.83 | 0.402 | 1.15 | 4.08 | 3.53 | 0.256 | 0.126 | 0.222 | 1.56 | -0.0942 | 0.717 | -0.751 | 2.36
16 | TCTTGTAGATCAAGCGGGTTAAGAAAGCCTGAGT | 0.257 | 0.0631 | -0.461 | 0.225 | -0.187 | 0.817 | -0.599 | 1.1 | 2.23 | 1.81 | 1.69 | 0.202 | -0.333 | -0.182 | -0.174 | 0.313 | -0.037 | 0.0624 | -0.21 | 0.093
17 | TAGCCGAGGTCATTGGGCCAGTATAGTACGCATC | 7.32 | 5.83 | 2.5 | 5.28 | 1.76 | 6.2 | 6.77 | 6.15 | 3.26 | 5.02 | 2.68 | 4.59 | -0.49 | 0.82 | 2.28 | 5.5 | 2.28 | 4.87 | 0.0596 | 4.78
18 | TATACAGGGGCAAAGGCCAGAGTACGAATGTCGA | 0.799 | 1.07 | 0.0951 | 1.34 | 1.92 | 2.84 | 4.54 | 5.09 | 3.45 | 4.92 | 0.641 | 2.72 | 1.72 | 2.01 | 1.16 | 0.577 | 0.087 | 0.592 | 0.364 | 2.1
19 | GCTGCTAGGTCAACTGATGGTTAGCTAAAGCTCG | 4.53 | 2.96 | 0.0508 | 1.97 | 0.22 | 3.58 | 2.88 | 3.09 | 0.818 | 1.99 | 5.04 | 4.29 | 1.41 | -0.602 | 1.62 | 1.55 | -0.971 | 2.73 | -0.0413 | 4.31
